A short description of test [1]: compound effects on lung adenocarcinoma cell viability – A549, calcein-AM fluorescence, 48 h, basal, profiling panel (AID 1162). Note: test concentration not given here. To be noted: higher = more signal.
A short description of test [2]: compound effects on differentiated 3T3-L1 adipocyte viability – cell-based, 3T3-L1 adipocytes, calcein-AM fluorescence, 48 h, basal, profiling panel (AID 1163). Note: test concentration not given here. The following applies: 3T3-L1 adipocytes viability, higher = more signal.
Test [3] can be described thus: compound effects on hepatocellular carcinoma cell viability – HepG2, calcein-AM fluorescence, 48 h, basal, profiling panel (AID 1164). Note: test concentration not given here. To be noted: higher = more signal.
A short description of test [4]: compound effects on multiple myeloma cell viability – MM1S, calcein-AM fluorescence, 48 h, basal, profiling panel (AID 1165).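 Note: viability of MM1S multiple myeloma cells under basal unstimulated conditions; test concentration not given here.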 The following applies: higher = more signal.
Test [5] in a line: calcein-AM signal in unstimulated myeloma cells – cell-based, calcein-AM fluorescence, 48 h, PK04 Diversity Set, profiling panel (AID 1166).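 Note: cells grown under basal conditions without added stimulus; test concentration not given here.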 The following applies: RPMI8226 myeloma viability, higher = more signal.
Test [6] can be described thus: JC-1 mitochondrial signal, unstimulated HepG2 cells – cell-based, JC-1 fluorescence, 24 h, 100 nL compound, profiling panel (AID 1167). Note: test concentration not given here. To be noted: HepG2 mitochondrial potential, higher = more signal.
A short description of test [7]: JC-1 mitochondrial signal, unstimulated adipocytes – cell-based, JC-1 fluorescence, 3T3-L1 adipocytes, 24 h, 100 nL compound, profiling panel (AID 1168). Note: test concentration not given here. The following applies: JC-1 mitochondrial fluorescence, higher = more signal, called active from +8 up or from −8 down.
A short description of test [8]: JC-1 mitochondrial signal, unstimulated myeloma cells – cell-based, JC-1 fluorescence, RPMI8226, 24 h, 100 nL compound, profiling panel (AID 1169). Note: test concentration not given here. The following applies: JC-1 mitochondrial potential fluorescence, higher = more signal.
The nature of test [9]: JC-1 mitochondrial signal, unstimulated MM1S myeloma – cell-based, JC-1 fluorescence, 24 h, 100 nL compound, profiling panel (AID 1170). Note: test concentration not given here. The following applies: MM1S mitochondrial potential, higher = more signal.
Test [10] is described as follows: resazurin metabolic signal in A549 cells – cell-based, resazurin fluorescence, 24 h, PK04 Diversity Set, profiling panel (AID 1171). Note: test concentration not given here. To be noted: A549 viability, higher = more signal, called active from +8 up or from −8 down.
Test [11] in a line: resazurin metabolic signal in HepG2 cells – cell-based, resazurin fluorescence, 24 h, PK04 Diversity Set, profiling panel (AID 1172). Note: test concentration not given here. The following applies: HepG2 viability, higher = more signal.
The nature of test [12]: budding yeast growth changes without added modifier – OD600, strain BY4716, 24 h, basal condition, primary screen (AID 1173). The following applies: S. cerevisiae BY4716 growth, OD600, 24 h; higher = more signal, called active from +8 up or from −8 down.
The nature of test [13]: viability profiling in MM1S myeloma cells – cell-based, resazurin fluorescence, basal, 24 h, PK04 Diversity Set, profiling panel (AID 1174). Note: test concentration not given here. The following applies: higher = more signal, called active from +8 up or from −8 down.
For test [14], the target named is Dihydroorotate dehydrogenase (quinone), mitochondrial (Plasmodium falciparum (isolate 3D7)) (UniProt Q08210). The test is described as follows: inhibition of P. falciparum DHODH – biochemical, C-terminal His tag, absorbance 600 nm, primary screen (AID 1175).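 Note: recombinant parasite enzyme with a five histidine tag at its C terminus; test concentration not given here.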 To be noted: PfDHODH enzyme, DCIP absorbance 600 nm; higher = more signal, called active from +8 up or from −8 down.
Chain of Dihydroorotate dehydrogenase (quinone), mitochondrial (Plasmodium falciparum (isolate 3D7)) (Q08210 whole entry, looked up): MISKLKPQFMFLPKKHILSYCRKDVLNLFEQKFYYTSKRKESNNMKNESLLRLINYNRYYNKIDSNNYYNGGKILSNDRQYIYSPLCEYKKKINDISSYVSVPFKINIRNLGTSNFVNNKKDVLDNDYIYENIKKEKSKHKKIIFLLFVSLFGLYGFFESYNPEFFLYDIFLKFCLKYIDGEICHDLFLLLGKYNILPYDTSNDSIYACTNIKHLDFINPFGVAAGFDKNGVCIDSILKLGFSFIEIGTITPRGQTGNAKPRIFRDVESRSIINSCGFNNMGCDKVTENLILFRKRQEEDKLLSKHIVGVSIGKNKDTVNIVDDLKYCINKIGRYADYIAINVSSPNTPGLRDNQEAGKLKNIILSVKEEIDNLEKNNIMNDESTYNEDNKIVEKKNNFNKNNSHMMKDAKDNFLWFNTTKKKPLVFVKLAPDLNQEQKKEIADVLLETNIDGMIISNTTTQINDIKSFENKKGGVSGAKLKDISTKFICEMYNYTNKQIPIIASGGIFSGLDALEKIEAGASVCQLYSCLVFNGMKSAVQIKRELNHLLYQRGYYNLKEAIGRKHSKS

A short description of test [15]: inhibition of PAO1 biofilm formation – strain PAO1, LB-PBS medium, absorbance 600 nm, primary screen (AID 1176). Note: test concentration not given here. To be noted: P. aeruginosa PAO1 growth/biofilm, A600, 12 h; higher = more signal.
Test [16] can be described thus: growth modulation of vineyard yeast isolate – strain RM11-1a, OD600, basal, 24 h, primary screen (AID 1177).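 Note: cultures grown under basal conditions with no added stressor; test concentration not given here.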 The following applies: S. cerevisiae RM11-1a growth, OD600, 24 h; higher = more signal, called active from +8 up or from −8 down.
The nature of test [17]: growth of efflux-deficient E. coli DRC39 – strain DRC39, OD650, 24 h, E. coli filamentation inducers, primary screen (AID 1178).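 Note: growth measured as culture turbidity by optical density at 650 nm; test concentration not given here.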 The following applies: E. coli DRC39 acrAB, higher = more signal, called active from +8 up or from −8 down.
Test [18] can be described thus: growth of efflux-deficient E. coli DRC39 – strain DRC39, OD650, 48 h, E. coli filamentation inducers, primary screen (AID 1179).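 Note: screen aims at cell division blockers that make cells filament.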 To be noted: E. coli DRC39 delta-acrAB growth, higher = more signal, called active from +8 up or from −8 down.
Test [19] in a line: viability profiling in RPMI8226 myeloma cells – cell-based, resazurin fluorescence, basal, 24 h, PK04 Diversity Set, profiling panel (AID 1180).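 Note: RPMI8826 multiple myeloma cell line at 5000 cells per well; test concentration not given here.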 To be noted: higher = more signal.
The target in test [20] is E3 ubiquitin-protein ligase XIAP (Homo sapiens) (UniProt P98170). The test is described as follows: small molecules binding XIAP protein – biophysical, small-molecule microarray, fluorescence 635 nm, primary screen (AID 1181).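 Note: score merges 667 nm emission and signal to noise over triplicate slides.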 To be noted: higher = more signal.
Chain of E3 ubiquitin-protein ligase XIAP (Homo sapiens) (P98170 whole entry, looked up): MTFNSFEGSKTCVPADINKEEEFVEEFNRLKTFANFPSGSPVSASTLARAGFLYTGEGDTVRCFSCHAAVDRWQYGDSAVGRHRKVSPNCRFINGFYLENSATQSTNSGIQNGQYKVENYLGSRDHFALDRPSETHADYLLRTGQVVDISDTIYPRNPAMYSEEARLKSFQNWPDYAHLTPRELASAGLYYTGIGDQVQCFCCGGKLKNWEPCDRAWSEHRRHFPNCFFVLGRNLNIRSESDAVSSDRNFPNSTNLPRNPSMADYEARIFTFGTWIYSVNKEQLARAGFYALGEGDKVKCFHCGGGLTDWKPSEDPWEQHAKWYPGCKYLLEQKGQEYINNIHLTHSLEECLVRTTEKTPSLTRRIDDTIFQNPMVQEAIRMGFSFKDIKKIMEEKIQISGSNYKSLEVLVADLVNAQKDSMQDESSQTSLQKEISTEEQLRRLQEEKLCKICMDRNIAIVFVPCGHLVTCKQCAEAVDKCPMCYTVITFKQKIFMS

Active and inactive are the calls of the source. Unless noted, the rule behind the calls is not given here.

Take `CCOC(=O)C1=CC[C@@H](c2ccc(-c3ccc(OCc4ccccc4)cc3)c(OC)c2)N(S(=O)(=O)c2ccc(C)cc2)[C@H]1c1ccccc1`: the z-score was -0.603 in test [1]; -0.416 in [2]; 0.418 in [3]; -1.23 in test [4]; -0.119 in test [5]; 4.16 in test [6]. The z-score in [7] was 0.51 (inactive); in test [8] it was -0.161; in test [9], -1.54; in [10], 0.751 (inactive); in test [11], 0.899; in [12], 0.0553 (inactive). In addition, the z-score was 0.25 (inactive) in [13]; 0.325 (inactive) in test [15]; -0.0764 (inactive) in test [16]; 0.263 (inactive) in test [17]; 1.3 (inactive) in test [18]; 0.894 in test [19]. The composite z-score in test [14] was 0.917 (inactive); in test [20], -0.02.

In the case of `CC(=O)NCCCC[C@@H]1NC(=O)[C@H]2C[C@@H](C(=O)NCCCCCCN(C)C)[C@@H](c3cccc(OCCO)c3)N2C1=O`, the z-score in test [1] is 0.214; in test [2], 0.509; in test [3], 0.344; in [4], 0.27; in test [5], 0.079; in test [6] it was -0.0861. Besides, the z-score is -0.308 (inactive) in test [7]; -0.125 in test [8]; -0.376 in test [9]; -0.739 (inactive) in [10]; -0.526 in test [11]; -1.16 (inactive) in [12]. Further, the z-score in test [13] was -0.143 (inactive); in test [15], 0.42 (inactive); in test [16], -0.0243 (inactive); in test [17], 0.617 (inactive); in test [18], -0.197 (inactive); in test [19], -0.696. Besides, the composite z-score in [14] was -0.0259 (inactive); in test [20], -0.0067.

Turning to `CN1C(=O)C2C=CC(C(O)C3CC=CCC3)N(Nc3ccccc3)C2C1=O` (stereo not given), the z-score is -0.653 in test [1]; -1.14 in test [2]; -0.661 in test [3]; 0.228 in test [4]; -1.56 in test [5]; -0.965 in [6]. Moreover, the z-score in [7] is -0.117 (inactive); in [8], 0.116; in test [9] it was -0.608; in [10] it was -0.293 (inactive); in test [11], -0.488; in [12], 0.122 (inactive). The z-score in test [13] was -0.533 (inactive); in [15], 0.847 (inactive); in test [16], 0.0862 (inactive); in test [17], -1.11 (inactive); in [18] it was -0.196 (inactive); in test [19], -0.568. In addition, the composite z-score in test [14] was 0.0707 (inactive); in test [20], 0.301.

With `CCOC(=O)C[C@H]1[C@H](OC(=O)c2cc3ccccc3oc2=O)[C@@H](NC(=O)C2CCCCC2)c2cc(OCCCO)ccc2N1C(=O)c1ccc2ccccc2n1`, the z-score in test [1] is -0.133; in test [2], 0.536; in test [3], 0.312; in test [4] it was 0.0733; in test [5] it was -0.253; in test [6], 0.0115. Also, the z-score in [7] was -0.734 (inactive); in test [8] it was 0.322; in test [9], -0.166; in test [10] it was 0.164 (inactive); in test [11] it was -0.35; in test [12], 1 (inactive). Also, the z-score was 0.201 (inactive) in test [13]; -0.0339 (inactive) in test [15]; 1.58 (inactive) in test [16]; 0.205 (inactive) in [17]; 0.0214 (inactive) in [18]; 0.15 in test [19]. Further, the composite z-score in test [14] is 0.884 (inactive); in [20] it was -0.22.

As to `C[C@]1(C(=O)NCCN2CCOCC2)c2ccccc2C(=O)N(Cc2ccccc2)[C@H]1c1ccc(CO)cc1`, the z-score in test [1] was 0.665; in [2], -0.337; in [3], -0.289; in [4], 0.763; in test [5], -1.71; in test [6], 1.58. In addition, the z-score in [7] was -0.782 (inactive); in [8], -0.0116; in [9] it was -0.225; in test [10], 0.583 (inactive); in test [11], 0.702; in [12] it was -0.46 (inactive). The z-score in [13] is 0.402 (inactive); in test [15], 0.662 (inactive); in [16], 1.2 (inactive); in [17], 0.223 (inactive); in test [18] it was 0.134 (inactive); in test [19], 0.85. Moreover, the composite z-score in [14] was 1 (inactive); in test [20] it was 0.144.

With `COCCOC(=O)N1C(=O)[C@@]2(c3cc(C#CCCO)ccc31)[C@H](c1ccc(O)cc1)N1[C@H](c3ccccc3)[C@H](c3ccccc3)OC(=O)[C@H]1[C@@H]2C(=O)Nc1nc2ccccc2s1`, the z-score in test [1] was 0.615; in test [2], 1.62; in [3] it was -0.425; in [4] it was -0.24; in test [5], -1.53; in test [6], -3.45. The z-score in [7] was -2.22 (inactive); in test [8], -0.684; in test [9], -1.11; in [10], -0.192 (inactive); in [11], 0.484; in test [12] it was -0.297 (inactive). The z-score is -0.617 (inactive) in test [13]; 0.485 (inactive) in [15]; 0.39 (inactive) in test [16]; 0.438 (inactive) in test [17]; -0.619 (inactive) in test [18]; 0.179 in test [19]. The composite z-score is 0.864 (inactive) in test [14] and 0.267 in [20].

Consider `CCCC=C(CCC)[C@@H](NC(=O)c1ccc(C(F)(F)F)cc1)c1ccccc1`, for which the z-score is -0.842 in test [1]; 0.0679 in test [2]; -1.59 in [3]; -2.51 in test [4]; -2.58 in test [5]; -2.98 in test [6]. The z-score in test [7] was -0.208 (inactive); in test [8] it was -0.601; in test [9] it was -1.13; in [10] it was -0.396 (inactive); in [11], -0.421; in test [12], 0.79 (inactive). For the same compound, the z-score in test [13] is -0.507 (inactive); in test [15], 4.02 (inactive); in test [16], 0.513 (inactive); in [17], 0.0948 (inactive); in test [18], -0.221 (inactive); in test [19], -0.996. In addition, the values for the composite z-score in [14] and in test [20] were -3.63 (inactive) and -0.253, respectively.

In the case of `C=C(CCCC)/C(=C/C[C@@H](OC(=O)c1ccncc1)c1cccc(OCCO)c1)c1cc(C(=O)OC)ccc1OC`, the z-score in [1] was 1.25; in [2] it was -0.209; in test [3], 0.872; in [4] it was -2.25; in test [5], -2.99; in test [6], 2.91. The z-score in [7] was 0.244 (inactive); in test [8], 0.0948; in test [9] it was -0.132; in [10] it was 0.767 (inactive); in test [11] it was 1.02; in test [12], 0.199 (inactive). The z-score in test [13] is -0.73 (inactive); in [15], 1.05 (inactive); in [16], 0.0731 (inactive); in [17], 1.81 (inactive); in test [18] it was 1.33 (inactive); in [19], -0.647. For the same compound, the composite z-score in [14] is -0.757 (inactive); in [20] it was 0.137.

As for `CC(C)C[C@@H]1NC(=O)[C@H](CC(C)C)NC(=O)[C@@]23C(=O)N[C@@H](Cc4ccccc4)C2[C@H](C)[C@@]2(C)O[C@H]2C3/C=C/CC/C=C/CNC1=O` (stereo not given in full), the z-score in test [1] was -0.422; in test [2], 1.31; in test [3] it was -0.766; in test [4], -1.66; in [5], -2.04; in [6], 2.33. Also, the z-score is -0.141 (inactive) in test [7]; -0.366 in [8]; 0.19 in test [9]; 1 (inactive) in test [10]; -0.0096 in test [11]; -0.737 (inactive) in [12]. Moreover, the z-score in test [13] was 0.229 (inactive); in test [15], 0.179 (inactive); in test [16], 0.569 (inactive); in test [17] it was 0.794 (inactive); in test [18], -0.103 (inactive); in [19], 0.0441. In addition, the values for the composite z-score in [14] and in test [20] were -0.744 (inactive) and -0.02, respectively.

These data come from PubChem BioAssay.
